Assay results from the supplement of paper PMC10849652.
About 7,900 targets were measured; listed, in parts, are those with a hit and a random draw of the rest. About 0.6% of all pairs of compound and target were hits. Unmarked numbers belong to inactive results.

Columns and labels:
Experiment in all cases: log2 fold change, soluble protein after heating vs DMSO (PISA); higher = thermal stabilisation; K562 cells, 10 uM, 30 min; active = over 0.2 and 3.5 SD of the protein, either way, in both replicates (recomputed)
[1] = compound: CC[C@@H]1C(=O)N(C)c2cnc(Nc3ccc(C(=O)NC4CCN(C)CC4)cc3OC)nc2N1C1CCCC1
Procedure, shortened: (§1)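 Thermal stability values are relative to control samples and come from duplicates. They are expressed as log2 fold changes. For measurement, K562 cells (2×10^6 cells/mL) received 10 μM compound for 30 min, and aliquots were heated for 3 min over 48°C-58°C, pooled, and extracted at 4°C in PBS with 0.5% NP-40. Soluble protein, the supernatant after 21,000xg for 90 min, was quantified by TMTpro 16plex LC-MS/MS with equalised channel sums.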

[2] = compound: CC[C@@H]1C(=O)N(C)c2cnc(Nc3ccc(C(=O)N[C@H]4CC[C@H](N5CCN(CC6CC6)CC5)CC4)cc3OC)nc2N1C(C)C [volasertib]
Procedure, shortened: as §1

[3] = compound: CC[C@H](C)N1C=C(C2=C(C=C(C=C21)C3=CN=C(C=C3)N4CCNCC4)C(=O)NCC5=C(C=C(NC5=O)C)C)C
Procedure, shortened: as §1

[4] = compound: CC[C@H](C)[C@@H](C(=O)N[C@@H]([C@@H](C)O)C(=O)N[C@@H](CC(C)C)C(=O)[C@]1(CO1)C)NC(=O)[C@H]([C@@H](C)CC)N(C)C(=O)C [epoxomicin]
Procedure, shortened: as §1

[5] = compound: CCn1c(C(=O)N(C2CC2)C2CC2)cc2c3c(ncn3C)c(Nc3cc(C)n(C)n3)nc21
Procedure, shortened: as §1

[6] = compound: CCn1cc(-c2ccnc3[nH]c(-c4cccc(CN(C)C)c4)cc23)c(-c2ccc(NC(=O)N(C)C)cc2)n1
Procedure, shortened: as §1

[7] = compound: CN(C)CC(=O)Nc1ccc2[nH]c(=O)c3ccccc3c2c1
Procedure, shortened: as §1

[8] = compound: CN(CCOC1=CC=C(C=C1)C[C@H]2C(=O)NC(=O)S2)C3=CC=CC=N3 (racemic) [rosiglitazone]
Procedure, shortened: as §1

[9] = compound: CN1C2=C(C3=C1C(=O)N(N=C3)CC4=CC(=CC=C4)N)SC(=C2)S(=O)C
Procedure, shortened: as §1

[10] = compound: CN1CCC(CNc2ccc3ncc(-c4cccc(OC(F)(F)F)c4)n3n2)CC1
Procedure, shortened: as §1

Chain of UniProt P0CG48 (P0CG48 whole entry, looked up): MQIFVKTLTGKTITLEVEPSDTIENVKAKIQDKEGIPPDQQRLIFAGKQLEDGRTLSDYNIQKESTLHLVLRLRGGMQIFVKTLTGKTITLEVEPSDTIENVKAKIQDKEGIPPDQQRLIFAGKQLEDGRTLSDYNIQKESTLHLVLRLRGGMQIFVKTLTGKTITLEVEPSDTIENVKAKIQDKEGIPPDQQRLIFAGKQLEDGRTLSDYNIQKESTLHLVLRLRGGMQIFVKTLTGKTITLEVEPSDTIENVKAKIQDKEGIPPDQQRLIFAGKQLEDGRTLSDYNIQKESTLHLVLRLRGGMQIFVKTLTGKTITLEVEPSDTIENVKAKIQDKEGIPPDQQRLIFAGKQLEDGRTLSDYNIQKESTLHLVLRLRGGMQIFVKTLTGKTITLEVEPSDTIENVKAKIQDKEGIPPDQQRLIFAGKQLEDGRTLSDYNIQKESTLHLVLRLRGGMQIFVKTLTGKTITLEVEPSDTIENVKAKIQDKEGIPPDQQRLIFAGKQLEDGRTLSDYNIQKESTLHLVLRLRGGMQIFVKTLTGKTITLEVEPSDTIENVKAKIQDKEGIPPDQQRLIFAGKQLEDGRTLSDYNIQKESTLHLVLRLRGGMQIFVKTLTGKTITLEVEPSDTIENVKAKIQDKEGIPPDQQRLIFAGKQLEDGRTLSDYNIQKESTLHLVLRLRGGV
Chain of UniProt P22314 (P22314 whole entry, looked up): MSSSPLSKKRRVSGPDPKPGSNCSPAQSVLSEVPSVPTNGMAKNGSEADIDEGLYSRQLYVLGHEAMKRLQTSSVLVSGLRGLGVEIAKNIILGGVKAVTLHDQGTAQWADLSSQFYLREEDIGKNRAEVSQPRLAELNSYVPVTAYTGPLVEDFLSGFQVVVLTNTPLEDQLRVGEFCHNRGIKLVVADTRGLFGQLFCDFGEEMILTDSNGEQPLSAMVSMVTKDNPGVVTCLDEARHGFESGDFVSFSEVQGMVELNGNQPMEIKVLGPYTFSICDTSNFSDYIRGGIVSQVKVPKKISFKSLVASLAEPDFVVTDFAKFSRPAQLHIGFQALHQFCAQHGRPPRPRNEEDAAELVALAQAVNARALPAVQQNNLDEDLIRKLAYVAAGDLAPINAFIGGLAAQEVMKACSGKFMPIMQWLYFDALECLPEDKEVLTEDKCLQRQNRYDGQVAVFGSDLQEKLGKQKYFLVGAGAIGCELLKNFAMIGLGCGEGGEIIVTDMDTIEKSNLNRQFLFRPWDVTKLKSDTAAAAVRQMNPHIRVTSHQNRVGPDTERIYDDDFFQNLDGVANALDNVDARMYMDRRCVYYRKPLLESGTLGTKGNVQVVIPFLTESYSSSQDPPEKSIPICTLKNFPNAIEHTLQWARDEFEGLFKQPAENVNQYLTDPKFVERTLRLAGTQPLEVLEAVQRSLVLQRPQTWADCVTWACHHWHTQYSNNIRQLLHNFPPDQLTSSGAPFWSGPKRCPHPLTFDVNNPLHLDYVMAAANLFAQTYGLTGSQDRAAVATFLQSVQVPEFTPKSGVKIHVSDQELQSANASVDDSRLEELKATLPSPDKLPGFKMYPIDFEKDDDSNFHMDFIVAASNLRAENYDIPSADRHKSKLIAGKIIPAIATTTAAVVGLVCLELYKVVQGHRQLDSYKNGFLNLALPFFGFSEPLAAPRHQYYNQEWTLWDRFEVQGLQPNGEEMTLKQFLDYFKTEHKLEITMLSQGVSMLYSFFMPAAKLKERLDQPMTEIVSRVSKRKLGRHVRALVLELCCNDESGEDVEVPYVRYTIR
Chain of UniProt Q9BVJ6 (Q9BVJ6 whole entry, looked up): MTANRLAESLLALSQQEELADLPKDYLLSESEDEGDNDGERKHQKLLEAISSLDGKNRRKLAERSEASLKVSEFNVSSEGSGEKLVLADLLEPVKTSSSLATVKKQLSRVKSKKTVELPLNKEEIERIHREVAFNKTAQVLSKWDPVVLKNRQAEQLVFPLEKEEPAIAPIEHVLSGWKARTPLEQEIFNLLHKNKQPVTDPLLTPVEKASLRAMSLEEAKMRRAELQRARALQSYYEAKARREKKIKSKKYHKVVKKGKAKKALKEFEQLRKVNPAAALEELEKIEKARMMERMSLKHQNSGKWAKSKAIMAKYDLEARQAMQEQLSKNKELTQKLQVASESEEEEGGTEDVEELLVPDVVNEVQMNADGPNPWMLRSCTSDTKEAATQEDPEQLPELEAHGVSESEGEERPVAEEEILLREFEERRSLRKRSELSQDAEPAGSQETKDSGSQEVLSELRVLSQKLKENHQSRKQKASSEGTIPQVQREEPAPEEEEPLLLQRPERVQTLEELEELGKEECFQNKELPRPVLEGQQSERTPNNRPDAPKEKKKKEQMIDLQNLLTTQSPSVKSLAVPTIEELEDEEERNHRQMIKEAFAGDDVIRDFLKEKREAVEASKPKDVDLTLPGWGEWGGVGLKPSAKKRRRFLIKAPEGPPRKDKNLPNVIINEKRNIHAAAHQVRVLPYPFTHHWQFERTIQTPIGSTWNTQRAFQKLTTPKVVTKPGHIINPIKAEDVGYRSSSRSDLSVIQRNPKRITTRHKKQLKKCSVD
Chain of UniProt Q8NCE0 (Q8NCE0 whole entry, looked up): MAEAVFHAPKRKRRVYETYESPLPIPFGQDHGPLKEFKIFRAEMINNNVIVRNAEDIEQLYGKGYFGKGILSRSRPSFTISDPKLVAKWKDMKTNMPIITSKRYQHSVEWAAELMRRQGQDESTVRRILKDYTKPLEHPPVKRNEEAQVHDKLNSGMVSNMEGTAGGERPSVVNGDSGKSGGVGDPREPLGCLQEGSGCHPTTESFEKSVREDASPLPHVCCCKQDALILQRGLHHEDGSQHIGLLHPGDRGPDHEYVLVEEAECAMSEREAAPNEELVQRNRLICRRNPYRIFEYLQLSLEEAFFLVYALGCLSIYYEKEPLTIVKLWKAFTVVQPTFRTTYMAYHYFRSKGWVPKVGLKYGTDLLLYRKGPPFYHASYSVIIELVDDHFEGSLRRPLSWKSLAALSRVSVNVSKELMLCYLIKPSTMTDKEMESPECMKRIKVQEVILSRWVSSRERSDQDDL
Chain of UniProt Q6NUQ4 (Q6NUQ4 whole entry, looked up): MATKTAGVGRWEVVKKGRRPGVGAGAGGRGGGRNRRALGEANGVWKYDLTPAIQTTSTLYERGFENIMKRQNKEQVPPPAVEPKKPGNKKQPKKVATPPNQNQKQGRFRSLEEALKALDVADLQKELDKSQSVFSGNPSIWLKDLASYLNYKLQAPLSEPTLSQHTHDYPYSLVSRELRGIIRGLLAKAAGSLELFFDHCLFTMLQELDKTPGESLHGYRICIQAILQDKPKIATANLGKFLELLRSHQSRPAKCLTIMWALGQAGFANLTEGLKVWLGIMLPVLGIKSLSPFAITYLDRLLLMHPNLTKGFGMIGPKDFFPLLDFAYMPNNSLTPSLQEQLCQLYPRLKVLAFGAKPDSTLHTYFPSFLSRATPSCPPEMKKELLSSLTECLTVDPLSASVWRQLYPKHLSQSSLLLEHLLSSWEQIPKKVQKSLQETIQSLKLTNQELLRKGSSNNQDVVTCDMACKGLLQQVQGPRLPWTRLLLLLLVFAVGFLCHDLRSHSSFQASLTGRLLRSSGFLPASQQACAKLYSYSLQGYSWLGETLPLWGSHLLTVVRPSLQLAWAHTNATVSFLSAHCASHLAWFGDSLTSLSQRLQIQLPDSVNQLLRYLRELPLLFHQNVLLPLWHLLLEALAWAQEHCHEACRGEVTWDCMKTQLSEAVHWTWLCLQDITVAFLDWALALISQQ
Chain of UniProt Q86SZ2 (Q86SZ2 whole entry, looked up): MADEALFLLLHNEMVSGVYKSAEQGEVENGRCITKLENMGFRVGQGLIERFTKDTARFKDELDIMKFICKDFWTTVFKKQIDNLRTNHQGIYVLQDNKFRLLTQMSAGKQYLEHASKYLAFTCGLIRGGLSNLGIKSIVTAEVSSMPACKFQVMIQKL
Chain of UniProt Q9UBK9 (Q9UBK9 whole entry, looked up): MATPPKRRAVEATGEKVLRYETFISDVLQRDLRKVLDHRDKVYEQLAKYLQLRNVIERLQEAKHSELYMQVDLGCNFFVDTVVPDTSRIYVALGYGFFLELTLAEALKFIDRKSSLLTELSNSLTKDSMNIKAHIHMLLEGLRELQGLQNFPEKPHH
Chain of UniProt Q9UL33 (Q9UL33 whole entry, looked up): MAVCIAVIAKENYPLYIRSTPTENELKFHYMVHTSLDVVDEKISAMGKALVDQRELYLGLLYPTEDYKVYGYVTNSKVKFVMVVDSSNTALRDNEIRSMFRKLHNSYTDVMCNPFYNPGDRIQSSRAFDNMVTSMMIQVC
Chain of UniProt P61960 (P61960 whole entry, looked up): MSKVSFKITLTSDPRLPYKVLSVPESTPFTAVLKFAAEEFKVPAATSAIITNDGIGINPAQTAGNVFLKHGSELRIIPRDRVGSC
Chain of UniProt Q9C037 (Q9C037 whole entry, looked up): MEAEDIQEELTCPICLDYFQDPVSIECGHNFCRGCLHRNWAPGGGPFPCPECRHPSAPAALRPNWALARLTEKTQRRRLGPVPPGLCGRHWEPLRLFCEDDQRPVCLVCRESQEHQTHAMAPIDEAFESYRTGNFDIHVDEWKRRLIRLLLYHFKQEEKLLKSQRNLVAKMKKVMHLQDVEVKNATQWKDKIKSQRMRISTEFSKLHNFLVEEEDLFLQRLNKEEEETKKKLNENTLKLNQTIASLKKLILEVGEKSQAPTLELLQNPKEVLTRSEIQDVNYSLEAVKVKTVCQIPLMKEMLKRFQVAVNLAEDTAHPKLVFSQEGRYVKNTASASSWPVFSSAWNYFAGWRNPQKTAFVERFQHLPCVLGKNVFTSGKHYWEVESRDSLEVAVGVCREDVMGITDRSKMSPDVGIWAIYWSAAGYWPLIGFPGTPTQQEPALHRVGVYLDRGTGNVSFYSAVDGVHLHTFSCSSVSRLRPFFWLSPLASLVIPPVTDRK

| Target | log2 fold change [1] | log2 fold change [2] | log2 fold change [3] | log2 fold change [4] | log2 fold change [5] | log2 fold change [6] | log2 fold change [7] | log2 fold change [8] | log2 fold change [9] | log2 fold change [10] |
| --- | --- | --- | --- | --- | --- | --- | --- | --- | --- | --- |
| TMEM63B (UniProt Q5T3F8) | -0.001 | 0.071 | -0.019 | 0.039 | 0.041 | 0.011 | -0.052 | -0.052 | 0.042 | -0.073 |
| USP3 (UniProt Q9Y6I4) | -0.173 | -0.325 | 0.04 | -0.083 | -0.051 | -0.037 | 0.063 | 0.094 | -0.077 | -0.379 (active) |
| USP25 isoform 3 (UniProt Q9UHP3) | -0.085 | -0.297 (active) | 0.046 | 0.008 | -0.016 | -0.004 | 0.041 | 0.022 | -0.03 | -0.006 |
| TMEM214 (UniProt Q6NUQ4) | -0.023 | -0.246 (active) | 0.075 | 0.032 | -0.056 | -0.023 | 0.008 | 0.046 | 0.004 | 0.148 |
| UBE3D (UniProt Q7Z6J8) | -0.033 | -0.053 | 0.012 | 0.031 | 0.063 | -0.023 | -0.004 | 0.003 | -0.051 | -0.016 |
| WDR18 (UniProt Q9BV38) | 0.034 | -0.1 | 0.022 | 0.016 | 0.039 | -0.026 | -0.017 | 0.007 | 0.018 | -0.002 |
| UBR2 (UniProt Q8IWV8) | 0.046 | -0.104 | -0.004 | 0.196 | -0.026 | -0.039 | -0.076 | 0.063 | 0.114 | -0.063 |
| TOP2A isoform 4 (UniProt P11388) | 0.198 | 0.226 | 0.106 | -0.231 | 0.052 | 0.156 | -0.194 | -0.169 | 0.526 | 0.128 |
| UBC (UniProt P0CG48) | 0.065 | 0.087 | 0.015 | 0.401 (active) | 0.026 | 0.024 | 0.003 | 0.003 | -0.023 | 0.158 |
| TMEM263 (UniProt Q8WUH6) | -0.462 (active) | -0.5 | -0.03 | 0.005 | -0.004 | -0.105 | 0.024 | 0.015 | -0.057 | -1.32 (active) |
| VWA3B isoform 6 (UniProt Q502W6) | -0.038 | -0.631 (active) | -0.203 | -0.262 | -0.037 | -0.125 | -0.007 | 0.076 | -0.023 | -0.234 |
| UBA1 (UniProt P22314) | -0.236 | -0.543 (active) | 0.133 | 0.044 | -0.098 | -0.008 | 0.115 | 0.132 | 0.023 | -0.02 |
| UCHL5 (UniProt Q9Y5K5) | -0.113 | -0.295 (active) | 0.074 | 0.116 | -0.017 | -0.028 | 0.04 | 0.03 | -0.003 | -0.099 |
| VPS8 (UniProt Q8N3P4) | -0.087 | -0.647 (active) | 0.079 | -0.015 | -0.068 | -0.038 | 0.001 | 0.118 | -0.023 | -0.332 (active) |
| UTP14A (UniProt Q9BVJ6) | 0.092 | 0.176 | 0.028 | -0.144 | 0.028 | 0.106 | -0.136 | -0.106 | 0.263 | 0.106 |
| UBAP1 isoform 4 (UniProt Q9NZ09) | -0.012 | -0.545 (active) | 0 | 0.092 | -0.037 | 0.006 | -0.034 | 0.022 | 0.023 | -0.089 |
| TRAPPC2L (UniProt Q9UL33) | -0.109 | -0.065 | 0.008 | 0.06 | -0.076 | -0.042 | 0.128 | 0.053 | 0.007 | 0.001 |
| UBXN10 (UniProt Q96LJ8) | -0.057 | -0.319 | 0.156 | 0.127 | 0.034 | 0.014 | -0.088 | 0.009 | 0.087 | -0.103 |
| VPS52 (UniProt Q8N1B4) | -0.107 | -0.383 (active) | 0.153 | 0.092 | 0.012 | 0.006 | -0.021 | 0.094 | 0.037 | -0.027 |
| UHRF1BP1L (UniProt A0JNW5) | 0.165 | 0.034 | -0.009 | -0.022 | -0.018 | -0.086 | 0.02 | 0.028 | -0.079 | 0.1 |
| WDCP (UniProt Q9H6R7) | -0.196 | -0.477 (active) | 0.102 | 0.127 | -0.062 | 0.071 | 0.057 | 0.047 | 0.124 | -0.019 |
| TRAPPC6B (UniProt Q86SZ2) | -0.015 | -0.002 | -0.011 | 0.146 | 0.009 | -0.05 | -0.01 | -0.008 | -0.026 | -0.08 |
| UXT isoform 2 (UniProt Q9UBK9) | 0.082 | 0.128 | 0.05 | -0.038 | -0.294 | -0.248 | 0.015 | 0.022 | -0.052 | -0.126 |
| TRMT10C (UniProt Q7L0Y3) | -0.161 | -0.416 (active) | 0.07 | 0.046 | -0.064 | -0.057 | 0.018 | 0.021 | 0.008 | 0.003 |
| TPR (UniProt P12270) | 0.095 | -0.034 | -0.018 | 0 | 0.055 | 0.067 | -0.03 | -0.02 | -0.005 | 0.297 (active) |
| TRIM4 (UniProt Q9C037) | 0.01 | -0.042 | 0.178 | 0.111 | 0.063 | -0.069 | 0.03 | 0.021 | – | 0.294 |
| UFM1 (UniProt P61960) | 0.025 | -0.13 | -0.092 | 0.023 | -0.026 | – | 0.043 | 0.029 | -0.062 | – |
| VDAC1 (UniProt C9JI87) | 0.097 | 0.08 | -0.334 | -0.007 | 0 | – | – | – | 0.21 | – |
| TRABD (UniProt Q9H4I3) | 0.245 | 0.215 | 0 | -0.004 | 0.128 | -0.108 | 0.029 | 0.001 | – | 0.228 |
| TSEN2 (UniProt Q8NCE0) | -0.019 | -0.146 | 0.053 | 0.078 | -0.021 | -0.082 | 0.086 | 0.077 | -0.04 | 0.034 |
